Experimental data published in PubChem BioAssay (NCI).
This is part of a sample that, as a whole, favours compounds with a hit. Of some 79,000 tested, about 15% had one in any assay. A number with no mark means an inactive call. Active and inactive are the calls of the source. Cut-off read from the data, not from the text of the source: active = growth inhibition above about 70%; inactive = the rest.

Legend:
[1] = NCI Yeast Anticancer Drug Screen. Data for the rad50 strain (AID 155);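 note: 0% = growth of vehicle-only cultures of the same strain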; conditions: S. cerevisiae rad50 strain growth inhibition, active compounds read high
Procedure, shortened: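 Genetically altered yeast (DNA repair pathway); compound treatment; growth inhibition vs vehicle ctrl.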

[2] = NCI Yeast Anticancer Drug Screen. Data for the mec2-1 strain (AID 157); conditions: S. cerevisiae mec2-1 strain, active compounds read high
Procedure, shortened: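 Growth inhibition is read against vehicle-treated controls after compound exposure of the mec2-1 yeast strain, which is defective in DNA damage repair or cell cycle control.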

[3] = NCI Yeast Anticancer Drug Screen. Data for the sgs1 mgt1 strain (AID 161);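 note: 0% = growth of cultures given vehicle only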; conditions: S. cerevisiae sgs1 mgt1 strain, active compounds read high
Procedure, shortened: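 Compounds are added to genetically altered yeast, and growth is compared with cultures given vehicle alone to give percent inhibition.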

[4] = NCI Yeast Anticancer Drug Screen. Data for the cln2 rad14 strain (AID 165);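 note: 0% = growth equal to vehicle treated cultures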; conditions: S. cerevisiae cln2 rad14 strain, active compounds read high
Procedure, shortened: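 Growth inhibition, relative to vehicle-treated controls, is the read-out. The test organism is a yeast strain with defined genetic alterations, cln2 rad14.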

[5] = NCI Yeast Anticancer Drug Screen. Data for the bub3 strain (AID 167); conditions: S. cerevisiae bub3 mutant strain, active compounds read high
Procedure, shortened: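 Yeast carrying a defined mutation is treated with each compound, and growth is compared with that of vehicle-exposed cells to give inhibition.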

[6] = NCI Yeast Anticancer Drug Screen. Data for the mlh1 rad18 strain (AID 175); conditions: S. cerevisiae mlh1 rad18 strain growth inhibition, active compounds read high
Procedure, shortened: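 Cells of a genetically altered yeast strain, deficient in DNA damage repair, were treated with compound. Their growth was then compared with that of vehicle-treated cultures to give inhibition.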

[7] = at 5.0 µM (retest, dose inferred, filed as 0.5)
[8] = at 50.0 µM (retest, dose inferred, filed as 5.0)

Structure (SMILES) | growth inhibition [1, 7] | growth inhibition [1, 8] | growth inhibition ([1]; at 50.0 µM) | growth inhibition [2, 7] | growth inhibition [2, 8] | growth inhibition ([2]; at 50.0 µM) | growth inhibition [3, 7] | growth inhibition [3, 8] | growth inhibition ([3]; at 50.0 µM) | growth inhibition [4, 7] | growth inhibition [4, 8] | growth inhibition ([4]; at 50.0 µM) | growth inhibition [5, 7] | growth inhibition [5, 8] | growth inhibition ([5]; at 50.0 µM) | growth inhibition [6, 7] | growth inhibition [6, 8] | growth inhibition ([6]; at 50.0 µM)
COc1cc(CC(=O)N2CC2)cc(OC)c1OC | -6% | -1% | 7.85% | 0% | 8% | -3.1% | -6% | 2% | -13.6% | -7% | -3% | 39.4% | -5% | -1% | 13.9% | -2% | -8% | -13.8%
O=S(=O)([O-])[O-].[OH3+].[OH3+].[OH3+].[Ru+2].c1ccccc1 | -39% | -9% | 88.8% (active) | -1% | -2% | 92.2% (active) | -15% | 20% | 90.5% (active) | -9% | 15% | 89.6% (active) | -11% | 42% | 90.7% (active) | -38% | 30% | 87.5% (active)
[Cl][Hg][Cl].c1ccc(CSc2ccccc2)cc1 | 99% (active) | 99% (active) | 99% (active) | 100% (active) | 100% (active) | 99.7% (active) | 100% (active) | 99% (active) | 99.3% (active) | 99% (active) | 99% (active) | 99.4% (active) | 99% (active) | 99% (active) | 99.2% (active) | 99% (active) | 99% (active) | 99.5% (active)
Oc1cccc2cccnc12 (tested in a mixture with another compound) | -6% | 2% | 73.5% (active) | -5% | -6% | 83.8% (active) | -4% | 2% | 64% | -6% | -10% | -20.8% | -5% | -4% | 89.8% (active) | 0% | -15% | 85.5% (active)
C=CCN(CC=C)CC(C(C)=O)C(c1ccccc1)c1c(O)c2ccccc2oc1=O (stereo not given) | 32% | 32% | 85.3% (active) | 28% | 28% | 74.2% (active) | 23% | 23% | 84.2% (active) | 13% | 13% | 81.2% (active) | 27% | 27% | 78.8% (active) | 32% | 32% | 80.2% (active)
